In PubChem BioAssay:

Assay: FRG1 promoter luciferase signal modulators, primary screen, FRG1 inhibition for FSHD, cell-based, C2C12 myotubes, firefly/Renilla luciferase, luminescence (AID 1084)
Details: higher = more signal, called active from +8 up or from −8 down

z-score, inactive:
COC(=O)c1ccc(OC)c(/C=C\CC(CCc2ccccc2)OC(C)=O)c1 (stereo not given) -2.76
C[N+](C)(C)CCCC[C@@H]1NC(=O)[C@H]2C[C@@H](C(=O)NCCCCCCN)[C@@H](c3cccc(OCCO)c3)N2C1=O 0.029
C/C=C/[C@@H](CCn1cc([C@H](O)c2ccccc2)nn1)[Si](C)(C)c1ccc(OC)cc1 -1.41
CCCCCCCCCCC(O)C1C=CC2C(=O)NC(=O)C2N1Nc1ccccn1 (stereo not given) 1.06
COC(=O)[C@@]1(Cc2ccc(F)cc2)[C@H]2c3cc(C(=O)N(C)C)n(CCSCCO)c3C[C@H]2CN1C(=O)c1ccccc1 1.29
CC1CC/C=C\[C@H]2OC34C=CCN(Cc5ccccc5)C(=O)[C@H]3N(CCO)C(=O)[C@@H]4C2C(=O)O1 (stereo not given in full) 0.781
C=C(COC)C(=O)CC[C@H](OC(=O)c1ccccc1-c1ccccc1C(=O)O)c1ccc(OCCO)cc1 0.552
C=CCC(OC(C)=O)[C@@H]1[C@@H](N(Cc2cc3ccccc3o2)C(=O)Cc2ccc(OC)cc2)c2cc(OCCCO)ccc2N1C(=O)c1ccc(-c2ccccc2)cc1 (stereo not given in full) -0.199
CC1CC/C=C\[C@H]2OC34C=CCN(c5ccc(Cl)cc5)C(=O)[C@H]3N(C(CO)C(C)C)C(=O)[C@]4(C)C2C(=O)O1 (stereo not given in full) 0.51
O=C1O[C@@H](c2ccccc2)[C@@H](c2ccccc2)N2[C@@H](c3ccc(O)cc3)[C@]3(C(=O)Nc4ccc(C#CC5(O)CCCCCC5)cc43)[C@@H](C(=O)N3CCN(c4ncccn4)CC3)[C@H]12 -0.0311
CC[C@@H]1[C@@H]2C3C(=O)N(CC)C(=O)C3CC(=O)[C@@H]2[C@H](c2ccc(C)cc2)N1S(=O)(=O)c1ccc(C)cc1 (stereo not given in full) -1.04
COCCOC(=O)N1C(=O)[C@@]2(c3cc(C#CCCO)ccc31)[C@H](C(=O)NC[C@H](O)c1ccccc1)[C@H]1C(=O)O[C@H](c3ccccc3)[C@H](c3ccccc3)N1[C@@H]2c1ccccc1OCCO -0.154
C=CCOC(=O)[C@@H]1[C@H]2C(=O)O[C@H](c3ccccc3)[C@H](c3ccccc3)N2[C@H](c2ccc(OCCOC(=O)[C@@H]3C[C@@H]4C(=O)N[C@@H](CCCCNC(C)=O)C(=O)N4[C@@H]3c3ccc(O)cc3)cc2)[C@@]12C(=O)Nc1ccc(I)cc12 0.0976
CC(C)CCC[C@@H](C)[C@H]1CC[C@@]2(C)C3=C(CC[C@]12C)[C@@]1(C)CC[C@H](OC(=O)c2ccc(N)cc2)C(C)(C)C1CC3 (stereo not given in full) -1.35
CCCN1C(=O)[C@@H]2Cc3c([nH]c4ccccc34)[C@@H](c3cccc(O)c3)N2C1=O 0.85
C=CCN1C(=O)[C@@]2(O[C@@H](CCn3cc([C@H](O)c4ccccc4)nn3)[C@H]([Si](C)(C)c3ccc(OC)cc3)[C@H]2C)c2cc(NC(=O)c3ccc(OC)cc3)ccc21 -1.36
COc1ccc([Si](C)(C)[C@@H]2[C@@H](CC(=O)N(CCO)Cc3ccccc3)O[C@]3(C(=O)N(Cc4ccc(N5CCOC5=O)cc4)c4ccccc43)[C@H]2C)cc1 -0.153
COCCOC(=O)N1C(=O)[C@@]2(c3cc(C#Cc4ccc(OC)cc4)ccc31)[C@H](C(=O)N1CCc3cc(OC)c(OC)cc3C1)[C@H]1C(=O)O[C@H](c3ccccc3)[C@H](c3ccccc3)N1[C@@H]2c1ccc(O)cc1 0.707
CC(C)CNC(=O)[C@@]1(C)c2ccccc2C(=O)N(Cc2ccccc2)[C@H]1c1ccc(CO)cc1 -1.26
COc1ccccc1CN1C(=O)c2ccccc2[C@](Cc2ccccc2I)(C(=O)NCCN2CCOCC2)[C@@H]1c1ccc(CO)cc1 -3.32
CCCCCCC#C[Si](O[C@H](c1ccccc1)c1cn(Cc2cccc(Cl)c2)nn1)(C(C)C)C(C)C -0.891
COc1ccc([Si](C)(C)[C@@H]2[C@@H](CCO)O[C@]3(C(=O)N(Cc4ccccc4)c4ccc(N5CCCCC5=O)cc43)[C@H]2C)cc1 -4.38
COC(=O)[C@@]1(Cc2ccc(F)cc2)[C@@H]2[C@@H](CC(=O)[C@H]2CC(=O)C(=O)N2CCCC2)CN1C(=O)c1ccccc1 2.38
COCCOC(=O)N1C(=O)[C@@]2(c3cc(C#CCCO)ccc31)[C@H](c1ccc(OCCO)cc1)N1[C@H](c3ccccc3)[C@H](c3ccccc3)OC(=O)[C@H]1[C@@H]2C(=O)N1CCc2cc(OC)c(OC)cc2C1 -0.355
C=CC[C@]1(C(=O)NCC(O)CO)N=C(c2ccc(OCCCO)cc2)O[C@H]1c1ccccc1N=[N+]=[N-] (stereo not given in full) 1.25
O=C(O)[C@]1(CCS(=O)(=O)c2ccccc2)N=C(c2ccc(OCCCO)cc2)O[C@@H]1c1ccccc1 0.694
[N-]=[N+]=NCc1ccccc1C[C@]1(C(=O)NCCN2CCOCC2)COC(c2ccc(OCCCO)cc2)=N1 -2.23
CC(C)C[C@@H]1NC(=O)[C@@H]2C[C@H](C(=O)NCc3ccc(F)cc3)[C@H](c3ccc(O)cc3)N2C1=O -0.331
C=CCNC(=O)[C@H]1[C@@H]2C(=O)O[C@@H](c3ccccc3)[C@@H](c3ccccc3)N2[C@@H](c2ccc(O)cc2)[C@]12C(=O)N(C(=O)OCCOC)c1ccc(C#CC3(O)CCCCCC3)cc12 0.168
COCCOC(=O)N1C(=O)[C@@]2(c3cc(C#CCC(C(=O)OC)C(=O)OC)ccc31)[C@H](C(=O)N1CCCCCCC1)[C@H]1C(=O)O[C@H](c3ccccc3)[C@H](c3ccccc3)N1[C@@H]2c1ccc(O)cc1 0.741
O=[N+]([O-])c1ccc(C[n+]2ccc(-c3ccc(CO)cc3)cc2)o1 -0.721
CN1C(=O)C2C=CC(C(O)COCc3ccccc3)N(Nc3ccccc3)C2C1=O (stereo not given) 0.146
COC(=O)[C@@]1(Cc2ccc(OC)cc2)[C@H]2c3cc(C(=O)N4CCCC4)n(CCc4ccc(O)c(OC)c4)c3C[C@H]2CN1C(=O)c1ccccc1 -0.454
C=C(CCCC)/C(=C/C[C@H](OC(=O)c1ccncc1)c1ccc(CO)o1)c1cc(C(=O)OC)ccc1OC -0.906
C[C@@H]1ON(c2ccccc2)[C@H](c2ccccc2)[C@H]1C(=O)N1C(=O)OC[C@H]1Cc1ccccc1 -0.114
